Compounds with a hit are over-represented: about 19% of the library has one in this group of screens.
KB-3-1 tox: KB-3-1 parental cell cytotoxicity; KB-3-1 viability, CellTiter-Glo ATP luminescence, 72 h; Potency, µM (top dose mostly 46.1 µM), hits mostly cytotoxic; 400,000 compounds, 1.4% hits; also: nearly all actives have a fitted effect of over 60% in size
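72 h, 37 °C compound treatment of KB-3-1 parental cells; CellTiter-Glo added, 10 min, luminescence read. Data corrected against DMSO-only plates and normalized before curve fitting.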
HT1080NT lethal: kills 2HG-producing HT-1080-NT fibrosarcoma cells. HT-1080-NT fibrosarcoma viability, CellTiter-Glo ATP luminescence, 48 h. Potency, µM (highest dose often 46.1 µM), inactives show at the top dose activity, negative = less viability, actives largely listed as cytotoxic. 360,000 compounds, 1.6% hits. AID 686970;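 also: NT is the 2HG producing partner of a matched IDH1 knockdown line; 0% = DMSO-treated cells and -100% = media-only wells without cells; nearly all actives have a fitted effect of over 55% in size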
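Luminescent CellTiter-Glo readout after 48 hours of compound exposure at 37 degrees C defined viability of HT-1080-NT cells. Activity was normalized to DMSO wells and cell-free media wells; concentration-response curves were fitted and assigned curve classes.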
HT1080 IDH1KD tx: HT-1080 IDH1 knockdown cell toxicity (counter line); Potency, µM (top dose mostly 46.1 µM), inactives show at the top dose activity, negative = toxicity, hits mostly cytotoxic; HT-1080 IDH1 knockdown viability, ATP luminescence, 48 h; 360,000 compounds, 2% hits;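 also: 0% = DMSO wells and -100% = cell-free medium wells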
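Viability of IDH1-knockdown HT-1080 fibrosarcoma cells was assessed by CellTiter-Glo after 48 h at 37 °C with titrated compound; concentration-effect curves were classified by fit quality and response size.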
TDP1 cell noCPT: qHTS for Inhibitors of human tyrosyl-DNA phosphodiesterase 1 (TDP1): qHTS in cells in absence of CPT | DT40 Tdp1-/- hTDP1 cells, no CPT, ATP luminescence, 48 h | Potency, µM (top dose mostly 46.2 µM), for the others: at the highest dose activity change, negative = growth inhibition, actives largely listed as inhibitors | 420,000 compounds, 15% hits; also: nearly all actives have a fitted effect of over 55% in size
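Growth of hTDP1-complemented DT40 Tdp1-knockout cells is measured by ATP luminescence after at least 48 hr compound exposure at 37 °C, with DMSO substituting for the 20 nM CPT used in the parallel screen.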
TDP1 cell CPT: DT40-hTDP1 cell growth loss with CPT; Potency, µM (highest dose often 46.2 µM), inactives show top-dose activity change, negative = growth inhibition, most hits filed as inhibitors; chicken DT40 Tdp1-/-;hTDP1 cells + 20 nM CPT, ATP luminescence, 48 h; 420,000 compounds, 12% hits; also: nearly all actives have a fitted effect of over 55% in size
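Chicken DT40 Tdp1-/- cells complemented with human TDP1, 400 cells/well, exposed to compounds plus 20 nM camptothecin for at least 48 h at 37 C; viability read as ATP content by CellTiter-Glo luminescence.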
KB-V1 cytotox: kills drug-selected multidrug resistant KB-V1 cells. KB-V1 MDR cells viability, CellTiter-Glo, 72 h. Potency, µM (doses to about 46.1 µM), actives largely listed as cytotoxic. 400,000 compounds, 3.4% hits; also: nearly all actives have a fitted effect of over 60% in size
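Readout: CellTiter-Glo luminescence, 10 min after addition. Cells: KB-V1 MDR subline, 72 h at 37 degrees C with compound. Analysis: corrected, normalized data fitted to concentration-effect curves.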
* hit, by the source's call; i = inactive; ? = inconclusive; . = no result given; ! = repeats disagree; [ ] = remark or other dose. Calls follow the shape of the dose curve; as a rule, active = well fitted curve in the direction sought with a large enough effect; inconclusive = small, poorly fitted or top-dose-only effect, or another doubt; inactive = no such curve, though single readings can be large; an effect the other way counts as inactive or inconclusive. Unless noted, % is scaled to controls: 0 for no effect and ±100 for the full control effect; potency is read from the fitted curve at half-maximal effect.

SMILES	KB-3-1 tox	HT1080NT lethal	HT1080 IDH1KD tx	TDP1 cell noCPT	TDP1 cell CPT	KB-V1 cytotox
CC(Oc1ccc(Cl)cc1Cl)c1nc(-c2ccc(NC(=O)c3ccncc3)cc2)no1 (stereo not given)	?	-24.9%[9.24 µM]	?	8.2µM*	14.6µM*	?
O=C1NC(=S)N(c2ccc(F)cc2)C(=O)/C1=C/c1ccccc1O	i	14.4%	15.7%	-12.4%	?	i
C[C@@]12N[C@@H](Cc3ccccc31)c1ccccc12	i	?	-15.5%	15.0%	8.8%	i
OC(Cn1c2ccccc2c2ccccc21)C[n+]1cccc2ccccc21 (stereo not given)	?	-7.5%[9.24 µM]	20µM*	16.4µM*	18.4µM*	i
COCC(=O)N1Cc2ccccc2-n2nncc2C1	i	17.4%	8.9%	-19.1%	-4.2%	i
NC(Cc1ccccc1Cl)c1nn[nH]n1 (stereo not given)	i	0.5%	0.1%	-10.1%	13.8%	i
CCC(CC)COC(=O)C(C#N)c1nc2ccccc2nc1N1CCN(CC)CC1 (stereo not given)	?	?	?	?	20.6µM*	?
CCOC(=O)CNC(=O)N1Cc2cc(-c3cccc(F)c3)ccc2-n2nncc2C1	i	6.5%	5.9%	-12.2%	-40.3%	i
CC(C)Oc1ccc(C(=O)Nc2ccc3c(c2)CCCN3C(=O)c2cccs2)cc1	6.51µM*	.	.	6.51µM*	11.6µM*	?
COC(=O)C1=C(c2ccccc2)C[C@@H]2CC[C@H]1N2C(=O)NCCO	i	14.7%	4.4%	-0.1%	13.0%	i
CC1(C)C(=O)CC[C@@]2(C)C1=CCC1C2CC[C@]2(C)C(=O)CCC12 (stereo not given in full)	i	8.2%	13.5%	?	16.4µM*	i
Cc1ncc(CO)c(CN)c1O	.	.	.	-23.9%	?	.
O=c1ccc2cc(OC3OC(CO)C(O)C(O)C3O)c(O)cc2o1 (stereo not given)	.	.	.	-2.4%	?	.
CC/C(=C(\c1ccc(O)cc1)c1ccc(OCCN(C)C)cc1)c1ccccc1	i	16.4µM*	18.4µM*	14.6µM*	?	?
CN1Cc2ccccc2[C@@H]2c3cccc4[nH]cc(c34)C[C@H]21	.	.	.	5.8µM*	5.17µM*	.
CCOC(=O)CNC(=O)CNC(=O)C(Cc1ccc(N(CCCl)CCCl)cc1)NC(C)=O (stereo not given)	i	1.2%	-2.0%	1.64µM*	1.3µM*	i
COc1ccc(-n2cnc3cc(C(=O)N4CCC5(CC4)OCCO5)ccc32)cc1	14.6µM*	?	16.4µM*	2.59µM*	8.2µM*	?
O=c1[nH]c(=O)n(C2CCCCCC2)c(O)c1C=NC1CCN(Cc2ccccc2)CC1	i	1.0%	0.0%	?	-29.3%	i
C=CCOC(Cn1ccnc1)c1ccc(Cl)cc1Cl (stereo not given)	i	-4.2%	1.3%	9.44µM*	29.9µM*	i
Cc1c(C(=O)N2CCC3(CC2)OCCO3)oc2ccccc12	i	14.5%	-1.6%	-0.7%	-0.1%	?
CCOc1cc(CNC(C)C(O)c2ccccc2)cc(Cl)c1OCC (stereo not given)	?	?	-28.7%	?	?	i
CCC1(c2cccc(O)c2)CCCCN(C)C1 (stereo not given)	i	9.9%	-3.6%	-18.1%	?	i
